Consider 13 compounds from PubChem BioAssay (NCI).

Some test systems named below: DU-145 prostate; K-562 leukemia; MALME-3M melanoma; MDA-MB-231 breast; RXF 393 renal; SF-268 CNS; SF-295 CNS; SF-539 CNS; UACC-257 melanoma; M14 melanoma.
What all share (test): NCI-60 one-dose screen, 48 h (100 = growth as untreated, 0 = no growth, -100 = all killed)
Common to all, as to conditions: 10 µM

The structures appear in SMILES notation. The panel holds about 83,000 compounds, 20% with a hit somewhere; the sample as a whole holds those more often.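 Interpretation: 100, growth as untreated; towards 0, rising growth inhibition; 0, no net growth; 0 to -100, cell death. Compounds scoring below 10 were considered active.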 Unmarked numbers belong to inactive results. Active and inactive are the calls of the source.

For the compound `CC(C)c1[nH]nc2c(NCc3ccc(-c4ccccn4)cc3)nc(SCCN)nc12`, the growth in the test with DU-145 prostate was 5.83% (active); with K-562 leukemia, 3.89% (active); in the test with MALME-3M melanoma, -41.3% (active); in the test with MDA-MB-231 breast, 5.07% (active); with RXF 393 renal it was -71.4% (active); with SF-268 CNS, -0.883% (active). Moreover, the growth in the test with SF-295 CNS is 4.57% (active); in the test on SF-539 CNS it was -54.4% (active); in the test with UACC-257 melanoma, 1.34% (active); with M14 melanoma, -43.1% (active).
For `CCc1nn2c(-c3cc(OC)c(OC)c(OC)c3)c(-c3cc(OC)c(OC)c(OC)c3)nc2s1`, the growth in the test with DU-145 prostate was 88.1%; in the test with K-562 leukemia, 85.7%; in the test with MALME-3M melanoma, 47.5%; with MDA-MB-231 breast, 58.9%; in the test with RXF 393 renal, 38.8%; in the test with SF-268 CNS, 45.9%. Besides, the growth with SF-295 CNS is 61.4%; in the test with SF-539 CNS, 59.6%; in the test on UACC-257 melanoma it was 108%; in the test with M14 melanoma, 89.5%.
In the case of `O=C1/C(=C/c2ccc(O)cc2O)N=C2SCCCN12`, the growth is 104% in the test with DU-145 prostate; 92.5% in the test with K-562 leukemia; 101% with MALME-3M melanoma; 104% in the test with MDA-MB-231 breast; 102% in the test on RXF 393 renal; 96.9% with SF-268 CNS. Moreover, the growth in the test with SF-295 CNS was 96.3%; in the test on SF-539 CNS, 93.7%; in the test on UACC-257 melanoma it was 102%; in the test with M14 melanoma it was 100%.
On to `Nc1ncc(-c2ccc(C(F)(F)F)cc2)c(NC2CCCCCC2)n1`, for which the growth with DU-145 prostate is 64.2%; with K-562 leukemia, 16.2%; in the test on MALME-3M melanoma, -21.4% (active); in the test on MDA-MB-231 breast, 65.1%; in the test with RXF 393 renal it was 50.3%; in the test on SF-268 CNS, 56.1%. The growth is -20.9% (active) in the test with SF-295 CNS, 65.2% in the test on SF-539 CNS, -13.5% (active) in the test on UACC-257 melanoma and 27.8% with M14 melanoma.
As to `CCCN(CCC)CCCNC(=O)c1cc2c(-c3ccc(OC)c(OC)c3)nn(C)c2s1`, the growth is 13% in the test with DU-145 prostate; 6.33% (active) with K-562 leukemia; 27.6% with MALME-3M melanoma; 21.8% in the test with MDA-MB-231 breast; -2.45% (active) in the test on RXF 393 renal; 14.5% in the test on SF-268 CNS. The growth in the test with SF-295 CNS was 35%; in the test with SF-539 CNS it was 10.9%; in the test with UACC-257 melanoma, 7.46% (active); with M14 melanoma it was 9.55% (active).
For the compound `Nc1c(C(=O)NC2CCCCC2)sc2nc3c(cc12)C(=O)CCC3`, the growth in the test on DU-145 prostate is 102%; in the test with K-562 leukemia, 88.4%; in the test on MALME-3M melanoma, 139%; in the test with MDA-MB-231 breast, 101%; in the test on RXF 393 renal, 92.1%; in the test on SF-268 CNS, 109%. In addition, the growth was 88.8% in the test on SF-295 CNS, 107% in the test on SF-539 CNS, 88.1% in the test with UACC-257 melanoma and 103% with M14 melanoma.
On to `C[C@@H]1N=C(c2ccc(Br)cc2)Nc2nc3ccccn3c2C1=O`, for which the growth with DU-145 prostate is 87.7%; in the test on K-562 leukemia it was 24.3%; in the test on MALME-3M melanoma it was 51.8%; with MDA-MB-231 breast, 52.7%; in the test with RXF 393 renal, 68.2%; in the test with SF-268 CNS, 83.4%. Also, the growth was 40.9% in the test with SF-295 CNS, 74.6% in the test on SF-539 CNS, 69.9% with UACC-257 melanoma and 31.8% with M14 melanoma.
For the compound `COc1ccc2nc(NC(=O)Nc3c(F)cccc3F)sc2c1`, the growth in the test with DU-145 prostate is 105%; with K-562 leukemia it was 94.5%; in the test on MALME-3M melanoma, 105%; with MDA-MB-231 breast, 119%; with RXF 393 renal it was 106%; in the test on SF-268 CNS, 109%. The growth with SF-295 CNS is 102%; in the test on SF-539 CNS it was 104%; in the test on UACC-257 melanoma, 102%; in the test with M14 melanoma, 104%.
Turning to `NC1CCC(Nc2nc(NCc3ccc(-c4ccccc4O)nc3)c3ncn(C4CCCC4)c3n2)CC1` (stereo not given), the growth is -4.56% (active) with DU-145 prostate; -41.2% (active) in the test with K-562 leukemia; -76.1% (active) with MALME-3M melanoma; -22% (active) with MDA-MB-231 breast; -67.4% (active) with RXF 393 renal; -25.8% (active) in the test with SF-268 CNS. Also, the growth in the test on SF-295 CNS was -14.4% (active); in the test with SF-539 CNS, -81% (active); in the test with UACC-257 melanoma, -68.6% (active); in the test with M14 melanoma it was -81.5% (active).
With `COc1ccc(-c2ccc(-c3ccc(C(=N)N)c(F)c3)s2)cc1`, the growth in the test with DU-145 prostate was -97.8% (active); in the test on K-562 leukemia it was -70.2% (active); with MALME-3M melanoma, -62% (active); in the test with MDA-MB-231 breast, -89% (active); in the test on RXF 393 renal it was -80.4% (active); with SF-268 CNS, -89.8% (active). Moreover, the growth in the test on SF-295 CNS was -87.5% (active); in the test with SF-539 CNS, -93.7% (active); in the test on UACC-257 melanoma it was -87.1% (active); in the test with M14 melanoma it was -83.5% (active).
On to `Cc1[nH]nc2c(=S)[nH]c(=O)[nH]c12`, for which the growth was 106% in the test with DU-145 prostate; 105% in the test with K-562 leukemia; 88.2% with MALME-3M melanoma; 104% in the test with MDA-MB-231 breast; 107% in the test on RXF 393 renal; 104% in the test with SF-268 CNS. Also, the growth in the test with SF-295 CNS is 91%; in the test with SF-539 CNS, 101%; with UACC-257 melanoma it was 90%; with M14 melanoma, 100%.
In the case of `COc1cccc(C(=O)N(c2ccc(F)c(F)c2)C(C(=O)NC(C)(C)C)c2cc3c(C)cc(C)cc3nc2Cl)c1` (stereo not given), the growth with DU-145 prostate is 75.5%; with K-562 leukemia, 55.8%; with MALME-3M melanoma it was 95%; with MDA-MB-231 breast, 47.4%; in the test on RXF 393 renal, 72.3%; in the test with SF-268 CNS, 64.7%. Further, the growth is 54% with SF-295 CNS, 79.4% in the test with SF-539 CNS, 79.6% in the test with UACC-257 melanoma and 64.9% in the test with M14 melanoma.
On to `COC(=O)c1cnc2c(c1)Oc1ccccc1-c1ccnn1-2`, for which the growth in the test with DU-145 prostate was 109%; with K-562 leukemia, 90.7%; with MALME-3M melanoma it was 101%; with MDA-MB-231 breast, 94.8%; in the test with RXF 393 renal it was 107%; with SF-268 CNS, 98.7%. Also, the growth in the test with SF-295 CNS was 105%; in the test with SF-539 CNS, 97%; with UACC-257 melanoma it was 101%; in the test on M14 melanoma, 98.8%.
